# Measurements from PubChem BioAssay (Tox21).
# Inconclusive results are not listed. Calls of active or inactive are those of the source. The call rests on the fitted dose curve; in most records, active means well fitted activation curve with a large enough effect in the repeat runs; inconclusive means weak or mixed curves; inactive means no such curve, though single readings can be large or run the other way. Residues, ends and D or L forms follow the SMILES beside them.
# Molecular target: Nuclear receptor subfamily 1 group I member 2 (Homo sapiens) (UniProt O75469)
# Assay: CYP3A4 induction through human pregnane X receptor (PXR) by small molecules, qHTS assay (AID 1346984); further: nearly all actives have a fitted effect of over 40% in size
# Conditions: DPX-2 HepG2 PXR, CYP3A4-luciferin luminescence, 24 h; series mostly up to 46.1 µM
# From the text: National Center for Advancing Translational Sciences [NCATS]
# NIH Chemical Genomics Center [NCGC]
# U.S. Environmental Protection Agency [EPA]
# National Institutes of Environmental Health Sciences [NIEHS]
# National Toxicology Program [NTP]
# The Pregnane X receptor (PXR), a ligand activated nuclear receptor plays a critical role in the regulation of genes involved in drug metabolism and transporters. Activation of PXR is responsible for unwanted adverse drug reactions. PXR binds xenobiotics and when compounds interact with PXR enhances the expression of CYP3A genes. Identifying the compounds with the potential for PXR activation and CYP3A4 induction can be of importance in improving the efficacy of drugs with less toxicity and avoiding drug-drug interactions.
# DPX-2 (Puracyp, Inc.) cell lines, used for screening against human PXR activation has HepG2 cells co-transfected with a PXR response element and a luciferase construct containing CYP3A4 promoter. Increase in luciferase activity can be used to identify the compounds that cause the induction of CYP3A4.
# DPX-2 cells were dispensed at 2,000 cells per well in 5uL of assay medium into white, solid-bottom 1536-well plates using a Multidrop Combi dispenser (Thermo Scientific). The assay plates were incubated at 37C for 5hr before transferring 23nL of test compounds dissolved in DMSO and positive control via Pintool station (Wako). The assay plates were incubated at 37C for 24hr. After 24hr compound treatment, 1uL of 3uM (final concentration) P450 substrate (P450-Glo CYP3A4 screening system with Luciferin-IPA, Promega) was added by a Flying Reagent Dispenser (FRD, Aurora Discovery). The assay plates were incubated for 3hr at 37C. Then 5ul One-Glo assay reagent (Promega) was added to each plate by an FRD and following 30 min incubation at room temperature, luciferase activity was quantified on a ViewLux plate reader (Perkin Elmer).
row,Structure (SMILES),outcome
1,CCCCCCCCCCCCCCCC(=O)O,inactive
2,C/C=C/c1ccc(OC)cc1,inactive
3,Nc1ccc(C(=O)O)cc1,inactive
4,CCOc1ccc(NC(=O)CC(C)O)cc1 (stereo not given),inactive
5,CC1(C)[C@@H]2CC[C@@]1(C)C(=O)C2,inactive
6,NC(=O)c1ccccc1O,inactive
7,O=C(c1ccccc1)C(O)c1ccccc1 (stereo not given),inactive
8,CC(C)(Oc1ccc(C2CC2(Cl)Cl)cc1)C(=O)O (stereo not given),inactive
9,Cc1ccccc1C(OCCN(C)C)c1ccccc1 (stereo not given),inactive
10,NC(N)=O,inactive
11,O=C1CN(/N=C/c2ccc([N+](=O)[O-])o2)C(=O)N1,inactive
12,O=C(O)CCCCC(=O)O,inactive
13,c1ccc2[nH]ccc2c1,inactive
14,Cc1cc(=O)[nH]c(=S)[nH]1,inactive
15,CC(O)C(=O)O (stereo not given),inactive
16,O=C(O)c1cc(N=Nc2ccc(S(=O)(=O)Nc3ccccn3)cc2)ccc1O,inactive
17,OC(Cn1cncn1)(Cn1cncn1)c1ccc(F)cc1F,inactive
18,O=c1ccc2ccccc2o1,inactive
19,CCCCC(CC)COC(=O)/C=C/c1ccc(OC)cc1 (stereo not given),inactive
20,COC(=O)[C@H](Cc1ccccc1)NC(=O)[C@@H](N)CC(=O)O (H-Asp-Phe-OMe),inactive
21,O=c1cc[nH]c(=S)[nH]1,inactive
22,Oc1ccc(/C=C/c2cc(O)cc(O)c2)cc1,inactive
23,CCCC(CCC)C(=O)O,inactive
24,CC(O)CO (stereo not given),inactive
25,CC(O)CN(CCN(CC(C)O)CC(C)O)CC(C)O (stereo not given),inactive
26,O=C(O)CCC(=O)O,inactive
27,CC(=O)OCC(COC(C)=O)OC(C)=O,inactive
28,Cc1cn([C@H]2C[C@H](N=[N+]=[N-])[C@@H](CO)O2)c(=O)[nH]c1=O,inactive
29,CCCC(O)C(CC)CO (stereo not given),inactive
30,CC(C)[C@@H]1CC[C@@H](C)C[C@H]1O,inactive
